Hits are enriched below; roughly 3.5% of the tested compounds scored in any of these assays.
MITF inh – MITF inhibitors, primary screen, biochemical, AlphaScreen, human; AlphaScreen MITF homodimerization, bead proximity signal; 650,000 tested, 0.91% active; Microphthalmia-associated transcription factor (Homo sapiens), O75030; inhibition, % at 2.6 µM; in the data active = inhibition above about 50%
Target sequence (O75030 whole entry, looked up): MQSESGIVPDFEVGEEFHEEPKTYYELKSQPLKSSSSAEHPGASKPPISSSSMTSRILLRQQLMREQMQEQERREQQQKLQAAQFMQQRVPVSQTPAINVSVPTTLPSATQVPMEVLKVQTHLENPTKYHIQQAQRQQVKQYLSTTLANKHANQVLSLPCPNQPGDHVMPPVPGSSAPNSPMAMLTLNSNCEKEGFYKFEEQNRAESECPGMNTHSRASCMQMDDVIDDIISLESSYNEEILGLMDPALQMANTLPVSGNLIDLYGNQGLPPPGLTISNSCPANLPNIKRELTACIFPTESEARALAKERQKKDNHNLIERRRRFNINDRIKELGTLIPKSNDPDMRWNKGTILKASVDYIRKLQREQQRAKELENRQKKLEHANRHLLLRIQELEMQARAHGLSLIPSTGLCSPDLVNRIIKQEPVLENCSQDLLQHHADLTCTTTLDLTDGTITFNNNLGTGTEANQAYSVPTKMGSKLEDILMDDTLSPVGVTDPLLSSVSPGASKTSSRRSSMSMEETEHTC
FBW7 act – FBW7 E3 ligase activators, primary screen, biochemical, AlphaScreen, human; AID 1259310, 2017; F-box/WD repeat-containing protein 7 (Homo sapiens), Q969H0; AlphaScreen FBW7–phospho-cyclin E peptide binding, activator screen; 650,000 tested, 0.13% active; normalized activity (activation), % at 26.1 µM; in the data active = normalized activity above about 1.9%;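 also: purified mutant Fbw7 with reduced substrate affinity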
TEAD-YAP inh – TEAD-YAP interaction inhibition, primary screen, TEAD-YAP interaction inhibitor project, luminescence, HEK-TIYL cells. TEAD-Gal4/YAP UAS-luciferase luminescence. inhibition, % at 9.12 µM. 640,000 tested, 1.4% active; in the data active = inhibition above about 32%
GPR151 activ – activators of human GPR151, primary screen, cell-based, PathHunter beta-arrestin, luminescence; PathHunter beta-arrestin GPR151 cells; activation, % at 11.2 µM; 650,000 tested, 1% active; in the data active = activation above about 4.9%
A number is an active result; – = inactive; ! = not active in a repeat.

SMILES	MITF inh	FBW7 act	TEAD-YAP inh	GPR151 activ
CCC(C)(CC(=O)O)CC(=O)N1CCC2(CC1)OCc1cc(F)ccc1O2 (centres undefined)	–	–	–	–
CCOc1c(Br)cc(/C=C2\C(=O)ON=C2C)cc1OC	78	–	–	–
Cc1ccc2ccc(C(Nc3ccccn3)c3ccc(F)cc3)c(O)c2n1 (centres undefined)	–	–	–	–
Oc1c(C(Nc2ccccn2)c2ccc3c(c2)OCO3)ccc2cccnc12 (centres undefined)	–	–	87	–
CCCCN(CC)S(=O)(=O)c1ccccc1	–	–	–	–
COc1ccc(/C(N)=N/OC(=O)COc2ccc(Br)cc2)cc1OC	–	–	–	–
CC1(C)CC(=O)c2cc(OCc3ccc(C(=O)N4CCCCC4)cc3)ccc2O1	–	–	–	–
COc1ccc(C2C(C#N)=C(N)N(c3ccc(OC)cc3)C3=C2C(=O)CCC3)cc1 (centres undefined)	–	–	–	–
O=C(O)c1cccc(NC(=O)c2ccc(-c3ccccc3)cc2)c1	–	–	41	–
Cc1nc(N)sc1-c1csc(Nc2cccc(C(F)(F)F)c2)n1	52	–	–	–
COC(=O)C1=C(C(=O)OC)SC(=C2C(=S)C(C)(C)N(C)c3ccc(C)cc32)S1	52	–	–	–
CCCCS(=O)(=O)CC(COC(=O)c1ccccc1)S(=O)(=O)CCCC (centres undefined)	–	–	33	–
c1cncc(Nc2nc(NCCN3CCOCC3)c3ncn(-c4ccsc4)c3n2)c1	–	–	51	–
O=C(N/N=C\c1ccc(O)cc1O)c1ccccn1	65.2	–	–	–
COc1cc(Br)cc(/C=N/NC(=O)c2cccc(Br)c2)c1O	–	–	35.0	–
Cc1ccc(-n2ncc3c(SCC(=O)NCc4ccco4)ncnc32)c(C)c1	–	–	39	–
COc1ccc(C2C(C(C)=O)=C(O)C(=O)N2c2nc3ccccc3s2)c(OC)c1 (centres undefined)	–	–	47	–
Cc1ccc(S(=O)(=O)NC2(C(F)(F)F)NC(=O)N(c3ccc(Cl)cc3)C2=O)cc1 (centres undefined)	–	–	–	–
Cc1nc(N2CCCN(C)CC2)c2c(-c3cccs3)csc2n1	–	–	–	–
O=C(Nc1c2c(nn1-c1ccc(Cl)cc1)CS(=O)(=O)C2)c1ccc(Cl)cc1	–	–	–	–
Cc1ccc2ccc(C(Nc3ccccn3)c3ccccn3)c(O)c2n1 (centres undefined)	–	–	39	–
Clc1cncc(Cl)c1N1CCN(c2ccc(-c3cccnc3)cn2)CC1	–	–	50	–
Cc1cc(F)ccc1NC(=O)CSc1ccsc1[N+](=O)[O-]	–	–	–	–
CCc1ccc(CN2CCC3(CCC(CNC(=O)C(C)C)O3)CC2)cc1 (centres undefined)	–	–	–	–
Cc1ccc(OCC(=O)Nc2cc(C)on2)c(C)c1	–	–	–	–
SMILES	MITF inh	FBW7 act	TEAD-YAP inh	GPR151 activ
COCCCN1C(=O)c2[nH]nc(-c3ccccc3O)c2C1c1cccc(Cl)c1 (centres undefined)	–	–	36	–
CN1CCN(Cc2cc(Cl)c3cccnc3c2O)CC1	79	–	54	–
CC1CCCN(c2cc(NCCO)c3c4c(onc24)-c2ccccc2C3=O)C1 (centres undefined)	–	–	33.7	–
COc1ccc2nc(-c3ccc(N)cc3)[nH]c2c1	–	–	54	–
C=CCNC(=O)c1cc2cc(Br)cc(OC)c2oc1=O	–	–	–	–
Cc1cc(=O)oc2cc(OC(=O)C(Cc3ccccc3)N3C(=O)c4ccccc4C3=O)ccc12 (centres undefined)	–	–	–	–
Cc1ccc(C(=O)[C@@H]2[C@@H](c3ccsc3)C(C#N)(C#N)[C@H]3C=Cc4ccccc4N23)cc1	–	–	–	–
COCc1cc(C)nc2sc(C(=O)c3ccccc3)c(N)c12	–	–	–	–
CCOC(=O)C1=C(C)NC2=C(C(=O)CC(c3ccco3)C2)C1c1cccs1 (centres undefined)	–	–	63	–
CCN1/C(=C/c2ccc3ccc(C)cc3[n+]2CC)Sc2cc(C)c(C)cc21	–	–	89.3	–
Cc1ncn(-c2ccc(Nc3ncc4cccc(-c5cn[nH]c5C)c4n3)cc2)n1	–	–	45.4	–
COc1ccc(NC(=O)c2sc3nc4c(cc3c2N)C(=O)CCC4)c(OC)c1	–	–	–	–
CC(C)(C)c1ccc(C(=O)Nc2sc3c(c2C(=O)O)CCC3)cc1	–	–	89	–
O=[N+]([O-])c1ccc(Oc2ccccc2O)c2c1no[n+]2[O-]	66.3	–	–	–
COc1cccc(C(=O)Oc2coc(CSc3nc(C)cc(C)n3)cc2=O)c1	–	–	–	–
NC(=NCc1ccccc1)c1cccc([N+](=O)[O-])c1	–	–	–	–
CCOC(=O)N1CCN(c2c(NCCc3ccc(Cl)cc3)c(=O)c2=O)CC1	–	–	–	–
COc1cc(Nc2cc(Nc3ccccc3C(N)=O)ccn2)cc(OC)c1OC	–	–	–	–
N[C@H](Cc1ccc(F)cc1)c1nc2ccc(-c3cn[nH]c3)cc2c(=O)[nH]1	–	–	81.0	–
CC(C(=O)Nc1ccncc1)c1ccc([N+](=O)[O-])cc1 (centres undefined)	–	–	33	–
COc1ccc(-n2nnnc2SCC(=O)Nc2nn(-c3ccccc3)nc2C(N)=O)cc1	–	–	–	–
CCN(CC)Cc1cccc2cccnc12	–	–	–	–
CC(=O)c1cccc(CN2CCN(Cc3ccsc3)C(CCO)C2)c1 (centres undefined)	–	–	–	–
Cc1ccc(C(=O)Nc2ccc(O)c(C)c2)cc1	–	–	93	–
N#Cc1cc2c(cc1C#N)Sc1cc(C#N)c(C#N)cc1S2	–	–	–	–
SMILES	MITF inh	FBW7 act	TEAD-YAP inh	GPR151 activ
CCc1ccc(C2=CC(c3cc(OC)ccc3OC)n3ncnc3N2)cc1 (centres undefined)	–	–	51	–
Cc1cccc(NC(=O)c2ccc(F)c(S(=O)(=O)N3CCCc4ccccc43)c2)c1	–	–	–	–
COc1cccc(C2CC(=O)C=C(NCc3ccccc3OC)C2)c1 (centres undefined)	–	–	52	–
COc1ccc(C(=O)[C@@H]2[C@@H](c3ccc(OC)cc3)C(C#N)(C#N)[C@H]3C=Cc4ccccc4N23)cc1	–	–	62.6	–
COc1ccc2cc(-c3nc4ccccc4[nH]3)c(=Nc3ccc(F)cc3)oc2c1	–	–	76	–
O=C(O)CNc1nc2ccccc2s1	–	–	–	–
Cc1ccccc1CNC(=O)C1CCN(C(=O)N2CCOc3ccccc32)CC1	–	–	–	–
Cc1c(NC(=S)NC(=O)c2ccco2)cccc1C(=O)O	–	–	–	–
CC(C)(C)c1ccc(C(=O)Nc2cccc3c(=O)[nH][nH]c(=O)c23)cc1	–	–	76	–
CN=c1scc(-c2cccs2)n1/N=C/c1ccc[nH]1	–	–	87.4	–
O=C(Nc1ccc2nn(-c3ccccc3)nc2c1)C(Cl)(Cl)Cl	–	–	–	–
CCc1c(-c2ccccc2O)cc(-c2ccccc2)nc1-c1ccccc1	–	–	–	–
CCCCn1c(CNC(=O)Cc2ccc(OC)cc2)nnc1SC(C)C(=O)Nc1sc(C(=O)OCC)c(C)c1C(=O)OCC (centres undefined)	–	–	–	–

Screening results as filed in PubChem.
